Shown are actives, neighbours in structure and some others; about 4.2% of the full set was active somewhere.
12-LOX inh: blocks human arachidonate 12S-lipoxygenase. purified 12hLO, xylenol orange hydroperoxide absorbance. Potency, µM (highest dose often 108 µM), most hits filed as inhibitors. 580,000 compounds, 1.1% hits. AID 1671190
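Purified human 12hLO (150 nM final) in 25 mM Hepes, 0.01% Triton X-100, pH 7.0 was preincubated 15 min at room temperature with compound. Then 40 uM arachidonic acid was added, 30 min. Hydroperoxide was read by Fe-XO absorbance ratio 573/405 nm.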
PLK1 PBD block: PLK1 (human) polo-box domain binding inhibition; Plk1 PBD binding of FITC phosphopeptide, fluorescence polarization; Potency, µM, hits mostly inhibitors; 360,000 compounds, 2.8% hits; also: series mostly up to about 57 µM; nearly all actives have a fitted effect of over 65% in size
VDR inh: blocks the human vitamin D receptor | P11473 | VDR-SRC2-3 peptide fluorescence polarization, 2 h | Potency, µM, usual class: inhibitors | 400,000 compounds, 0.93% hits | AID 504847
Target sequence (P11473 whole entry, looked up): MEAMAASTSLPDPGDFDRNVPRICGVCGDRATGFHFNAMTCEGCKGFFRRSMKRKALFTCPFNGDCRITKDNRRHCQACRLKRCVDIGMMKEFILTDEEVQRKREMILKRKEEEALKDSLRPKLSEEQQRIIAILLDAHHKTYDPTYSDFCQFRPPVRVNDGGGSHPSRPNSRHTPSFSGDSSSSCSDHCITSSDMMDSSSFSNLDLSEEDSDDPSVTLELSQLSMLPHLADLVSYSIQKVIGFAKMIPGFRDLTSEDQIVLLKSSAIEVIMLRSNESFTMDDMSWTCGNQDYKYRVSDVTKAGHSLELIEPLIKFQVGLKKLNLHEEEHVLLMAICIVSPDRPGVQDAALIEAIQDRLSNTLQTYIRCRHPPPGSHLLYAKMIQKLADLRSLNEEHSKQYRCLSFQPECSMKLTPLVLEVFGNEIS
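VDR–SRC2-3 interaction, FP format. Cmpds 23 nl via pintool, brief spin, 2 h ambient incubation.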
Sfp PPTase inh: inhibitors of Bacillus subtilis Sfp phosphopantetheinyl transferase | Q9F4F7 | Biochemical Sfp PPTase activity, qHTS | Potency, µM, most hits filed as inhibitors | 310,000 compounds, 3.5% hits | AID 1490;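 also: the enzyme is Sfp with the accession as filed and its product quenches rhodamine fluorescence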
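Fluorescence-quenching assay with 15 nM Sfp, 5 uM rhodamine-CoA and 12.5 uM BHQ-2-labelled ybbR peptide in pH 7.6 Hepes/MgCl2 buffer. Enzyme was pre-incubated with compound for 15 min at room temperature. Rate was taken from the 30-min fluorescence change (525/598 nm).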
Each line names hits and unclear results; the compound was inactive in the other large screens; ! = not confirmed by another sample. Calls follow the shape of the dose curve; as a rule, active = well fitted curve in the direction sought with a large enough effect; inconclusive = small, poorly fitted or top-dose-only effect, or another doubt; inactive = no such curve, though single readings can be large; an effect the other way counts as inactive or inconclusive.

C=CCSc1nc2c(c(=O)[nH]c(=O)n2C)n1Cc1ccc(Cl)cc1	none (no result: PLK1 PBD block, VDR inh, Sfp PPTase inh)
COc1cc(OC)c(C=NNC(=S)NC23CC4CC(CC(C4)C2)C3)c(OC)c1	12-LOX inh 13µM (no result: Sfp PPTase inh)
CCCCc1ccc(S(=O)(=O)NC(=O)C2(C)CCN2C(=O)CCc2cccs2)cc1 (stereo not given)	none (no result: VDR inh, Sfp PPTase inh)
Nn1c(C2COc3ccccc3O2)n[nH]c1=S (stereo not given)	12-LOX inh inconclusive, PLK1 PBD block 17µM, VDR inh inconclusive, Sfp PPTase inh 7.1µM
CCC1(O)CCC12CCN(C(=O)C1CCCC1)CC2 (stereo not given)	none (no result: PLK1 PBD block, VDR inh, Sfp PPTase inh)
Cc1cccc(N2CCN(C(=S)c3ccc(-c4ccccc4[N+](=O)[O-])o3)CC2)c1	PLK1 PBD block inconclusive, Sfp PPTase inh inconclusive
COc1ccc2c(c1)CCCC2NS(=O)(=O)OCC(Cl)(Cl)Cl (stereo not given)	12-LOX inh inconclusive
Cn1c(=O)c(C#N)c(-c2ccc(F)cc2)c2cc(C(=O)c3cc(Cl)cc(Cl)c3O)cnc21	12-LOX inh inconclusive, PLK1 PBD block 26.7µM, Sfp PPTase inh 44.7µM
O=C(NC(=S)Nc1ccc(Cl)cc1)c1ccccc1	12-LOX inh 45µM
Cc1nc(Nc2ccccc2)sc1C	Sfp PPTase inh inconclusive
Cn1c(=O)c([N+](=O)[O-])c(Cl)c2ccccc21	PLK1 PBD block inconclusive, VDR inh 17.8µM
CCN1C(=O)[C@@H]2[C@@H](c3ccc(SC4CCCCC4)cc3)N3CCCC[C@@]3(C(=O)OC)[C@@H]2C1=O	12-LOX inh 39.8µM (no result: Sfp PPTase inh)
CCc1c(C)sc(NC(=O)C(F)(F)C(F)(F)C(F)(F)C(F)(F)F)c1C#N	12-LOX inh 10µM (no result: PLK1 PBD block, VDR inh, Sfp PPTase inh)
Clc1cccc(CN2CCSCC2)c1	12-LOX inh 0.35µM
O=C1NC2=C(CCc3ccccc32)C(c2ccc(Br)cc2)N1 (stereo not given)	12-LOX inh inconclusive, PLK1 PBD block inconclusive
C/C(=N\NC(=O)c1cc(C(C)(C)C)[nH]n1)C12CC3CC(CC(C3)C1)C2	PLK1 PBD block 17µM
COc1cc2c(cc1OC)CN(c1ccc3ccccc3n1)CC2	12-LOX inh inconclusive, Sfp PPTase inh 56.2µM
O=C(Cc1ccccc1)NCc1n[nH]c(=S)n1-c1ccc(Br)cc1	12-LOX inh inconclusive, PLK1 PBD block 11µM, VDR inh inconclusive
CNc1nc(-c2ccc(NC(C)=O)cc2F)cs1	12-LOX inh 32µM (no result: PLK1 PBD block, VDR inh, Sfp PPTase inh)
COc1cccc(-c2cc(NCc3ccccc3OC)ncn2)c1	none (no result: PLK1 PBD block)
CN(C)CCN(C(=O)c1ccc2c(c1)OCCO2)c1nc2ccc(Cl)cc2s1	none
O=C(N/C=C/c1ccco1)Nc1cccc(Cl)c1	12-LOX inh inconclusive
CCc1nnc(NS(=O)(=O)c2ccc(NC(=O)c3ccc(Cl)cc3)cc2)s1	PLK1 PBD block inconclusive
Nc1ccn([C@@H]2O[C@H](CO)[C@@H](O)C2O)c(=O)n1 (stereo not given in full)	12-LOX inh inconclusive, Sfp PPTase inh 100µM!
CC(=O)Nc1ccc2c(c1)CCCC2	12-LOX inh inconclusive
Cc1ccc(C)c(NC(=O)CSc2nc3ccccc3nc2N2CCOCC2)c1	none
Cc1cc(O)c(Sc2ncn[nH]2)cc1NS(=O)(=O)c1ccc(Cl)cc1	12-LOX inh inconclusive (no result: Sfp PPTase inh)
C/C(=N\O)c1ccc(Cl)c(Cl)c1	none (no result: 12-LOX inh)
C=CCOC(=O)NC(c1ccc(F)c(F)c1)C(C(=O)CCl)C(=O)OC (stereo not given)	VDR inh 45µM, Sfp PPTase inh inconclusive (no result: 12-LOX inh, PLK1 PBD block)
O=C(NNC(=O)c1ccc(O)c(Cl)c1)c1cccc(S(=O)(=O)N2CCOCC2)c1	12-LOX inh inconclusive (no result: Sfp PPTase inh)
CC1Cc2cc(/C(O)=C3/C(=O)C(=O)N(CCCn4ccnc4)C3c3ccco3)ccc2O1 (stereo not given)	12-LOX inh inconclusive
Cn1c(Cl)cnc1C1CC(=O)c2cc(Cl)ccc2O1 (stereo not given)	VDR inh 79.4µM, Sfp PPTase inh inconclusive
CCn1nnc(NC(=S)NC(=O)c2ccc(-c3cccc(Cl)c3)o2)n1	12-LOX inh inconclusive, PLK1 PBD block 21µM, Sfp PPTase inh 50µM
O=C(N/C=C/c1ccco1)OCc1ccccc1	12-LOX inh 40µM
COc1ccc(CC(=O)OCC(=O)NCc2ccc(C)cc2)cc1OC	none (no result: Sfp PPTase inh)
COc1ccc(S(=O)(=O)NNc2nc(C)cc(C)n2)cc1Br	12-LOX inh 31.6µM (no result: Sfp PPTase inh)
C=CCNc1nc(-c2ccccc2)c(C(=O)OCC)cc1C#N	PLK1 PBD block 24µM
Cc1cccc(/C=N/n2c(COc3ccccc3)n[nH]c2=S)c1	12-LOX inh 39.8µM, PLK1 PBD block 23.8µM, Sfp PPTase inh 56.2µM
COc1ccc(NC(=O)C2CCN(S(=O)(=O)c3ccc4c(c3)CCCC(=O)N4)CC2)cc1Cl	none (no result: PLK1 PBD block, Sfp PPTase inh)
COC(=O)C1=C(O)/C(=C\c2ccc(CNS(=O)(=O)c3ccccc3)o2)N=C1C	12-LOX inh inconclusive, Sfp PPTase inh 50µM
CS(=O)(=O)N1CCC2(CC1)CN(c1cccc(-c3ccccc3)c1)C2	none (no result: PLK1 PBD block)
CCc1ccccc1NC(=S)/N=C(\N)Nc1nc(C)c2cc(C)ccc2n1	12-LOX inh 35µM, VDR inh inconclusive
CCCCCC(=O)Nc1nnn(CCC)n1	none
Cc1ccc(S(=O)(=O)Nc2ccc(S(=O)(=O)Nc3ccccc3)cc2[N+](=O)[O-])cc1	12-LOX inh 25.1µM (no result: PLK1 PBD block, VDR inh, Sfp PPTase inh)
O=C(CSc1ccccn1)NCc1ccc2c(c1)OCO2	none
CC1(C)CC(NNCCC#N)=CC(=[N+]2CCCC2)C1	12-LOX inh inconclusive, PLK1 PBD block 24µM
COCCN(C(=S)Nc1c(C)cc(C)cc1C)C(C)c1cccs1 (stereo not given)	PLK1 PBD block inconclusive, Sfp PPTase inh 50µM
CCCN1CCN(C(=O)c2oc3ccccc3c2NC(=O)COc2ccc(OC)cc2)CC1	VDR inh 20µM
Oc1ccc2cccnc2c1	PLK1 PBD block 27µM
NC(=O)CSc1nnc(-c2cc(-c3ccc(Cl)cc3)nc3ccccc23)o1	none
CSc1cccc(NC(=O)/C=C/c2ccco2)c1	12-LOX inh inconclusive, PLK1 PBD block inconclusive, Sfp PPTase inh 56µM
CCc1sc(N)nc1-c1ccccc1	Sfp PPTase inh 79.4µM
Cc1cccc(OCCN2C(=O)C(=O)c3cccc(C)c32)c1	VDR inh inconclusive
NC(=O)c1c(NC(=O)c2ccc(S(=O)(=O)N3CCOCC3)cc2)sc2c1CCCCC2	Sfp PPTase inh inconclusive
COC(=O)c1ccc(/C=C/c2c(-c3ccsc3)sc3ccccc23)cc1	VDR inh inconclusive
O=C(CN1C(=O)C2C3C=CC(C4CC34)C2C1=O)Nc1cccc2ncccc12 (stereo not given)	PLK1 PBD block 29.9µM
COc1ccc(C2C(C(=O)c3ccc(C)o3)=C(O)C(=O)N2Cc2cccnc2)cc1 (stereo not given)	12-LOX inh inconclusive
CC(=O)c1cc2c(ccc3ccccc32)o1	12-LOX inh 31.6µM (no result: PLK1 PBD block, VDR inh, Sfp PPTase inh)

Screening results deposited in PubChem BioAssay by National Center for Advancing Translational Sciences (NCATS).
